High-throughput results deposited in PubChem BioAssay by several laboratories.
HSV replic up: increases HSV replication in cells. HSV replication augmentation in cells, fold increase. maximum fold increase. 0.005% of 220,000 active; in the data active = maximum fold increase above about 1.5; inconclusive = no clear call, values can overlap the other calls; tested in PC3 cells
Insulin prom inh: TRM-6 insulin promoter activity inhibition; 0.9% of 130,000 active; inhibition, % at 2 µM; AID 1273; TRM-6 cells (human fetal islet line), insulin promoter-eGFP reporter, imaging; reporter expression induced with tamoxifen;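 active = inhibition above the mean plus 3 SD, with well images judged a real hit on visual review, cut at about 60% in these data, passing the limit was not always enough; inconclusive = inhibition over the cutoff but images rejected on review; inactive = inhibition not above the cutoff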
TbHK1 inh: T. brucei hexokinase 1 inhibition | recombinant TbHK1, G6PDH-coupled NADH A340 | AID 1430 | inhibition, % at 10 µM | 0.11% of 220,000 active;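 active = inhibition of 50% or more in the single-dose primary screen; inactive = inhibition below 50%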
ROMK mod: modulators of human ROMK potassium channel. P48048. Tet-inducible ROMK, thallium flux fluorescence; actives lie on both sides. B-score at 10 µM. 2% of 130,000 active. AID 1918;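 active = signal ratio slope over the read window, or its plate-corrected B-score, at least 3 SD from the plate mean, either direction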;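 note: B-score of the F/F0 ratio slope over 7 to 12 s after thallium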
Target sequence (P48048 whole entry, looked up): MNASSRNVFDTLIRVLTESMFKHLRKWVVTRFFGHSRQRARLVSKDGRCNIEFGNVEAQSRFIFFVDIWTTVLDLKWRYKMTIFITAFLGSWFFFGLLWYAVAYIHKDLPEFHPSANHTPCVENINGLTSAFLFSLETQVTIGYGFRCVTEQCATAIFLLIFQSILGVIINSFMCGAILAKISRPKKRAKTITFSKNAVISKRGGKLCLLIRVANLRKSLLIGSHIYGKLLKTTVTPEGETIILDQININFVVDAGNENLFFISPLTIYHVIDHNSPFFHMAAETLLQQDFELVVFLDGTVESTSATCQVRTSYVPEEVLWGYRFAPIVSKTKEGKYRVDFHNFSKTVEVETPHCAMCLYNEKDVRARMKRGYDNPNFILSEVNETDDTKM
Insulin prom up: MIN6 insulin promoter up-regulation; MIN6 insulin promoter-GFP reporter, high-content imaging; stronger effect = higher value; z-score at 5 µM; 0.3% of 190,000 active; AID 1625;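 active = z-score above 3 at 5 µM with at least 500 cells counted in the well; inconclusive = wells under 500 cells, flagged as cytotoxic or low count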
The depositor's hits bear a star; i = inactive; u = inconclusive; x = no result given. Many of the other results were omitted from the sample, so hits are more common in it than they were.

SMILES	HSV replic up	Insulin prom inh	TbHK1 inh	ROMK mod	Insulin prom up
Cc1cc2nc(CCN3CCOCC3)n(S(=O)(=O)c3ccc(C(C)(C)C)cc3)c2cc1C	i	86*	-15	-0.047	-0.71
Cc1ccc(/C=C(\C#N)C(=O)NC(C)C)o1	i	x	-33	0.022	-0.5
CCn1ncc(Br)c1C(=O)N(C)C12CC3CC(CC(C3)C1)C2	i	x	-2	-4.5*	-0.35
OCCN1CCN(CC(O)COc2ccc(C34CC5CC(CC(C5)C3)C4)cc2)CC1 (stereo not given)	i	-36	7	-0.97	-0.86
Cc1ccc2nc(/N=C(\N)NC(=O)N3c4ccccc4Sc4ccccc43)nc(C)c2c1	i	8	-15	0.013	-1.2
CCN1C(=O)C(O)(CC(=O)c2ccccn2)c2ccccc21 (stereo not given)	i	75*	-10	0.56	x
COc1ccccc1NC(=O)CN1CCN(CC(=O)Nc2ccc(Cl)c(C(F)(F)F)c2)CC1	i	-107	-11	-2.5*	-0.73
Cc1ccc(Nc2nc3c([nH]2)c(=O)n(C)c(=O)n3C)cc1	i	6	1	x	3.3*
Cc1nn(C)c(Oc2ccccc2)c1CCNS(=O)(=O)c1ccccc1	i	x	0	x	0.42
Cc1ccc(-c2nc(CSCC(=O)N3CCCC3)c(C)o2)cc1	i	-14	8	0.02	x
COc1ccc2cc3c(N)nn(C(=O)C4CCC(C(C)(C)C)CC4)c3nc2c1 (stereo not given)	i	60*	-8	-0.036	0.03
CC(C)(CNS(=O)(=O)c1ccc(Cl)cc1)N1CCCCC1	i	0	-1	x	3.6*
CCCOc1nc2ccccc2cc1/C=C/C(=O)O	i	x	-10	0.44	0.68
CCOC(=O)c1nn(-c2ccc(F)cc2)c2nc(Nc3ccccc3)cc(=O)n12	i	-23	-12	x	-0.16
O=C(/C=C/c1ccco1)NC(=S)Nc1ccccc1N1CCCC1	i	5	-33	-0.65	3.1*
CCCc1noc2c1C(c1ccoc1)C(C#N)=C(N)N2 (stereo not given)	i	x	2	-2.6*	-1.2
O=C(O)C12CC3CC(C1)CC(n1cnc(Cl)n1)(C3)C2	i	100*	-1	x	x
COc1ccc(/C=C/C(=O)CC(O)(c2ccccc2)C(F)(F)F)cc1 (stereo not given)	i	85*	-19	x	-0.69
CC(C)CCNC(=O)c1onc(CSc2ccc(F)c(F)c2)c1C(=O)NCCC(C)C	i	x	4	x	-1.3
COC(=O)c1ccc(COn2nnc3ccccc32)cc1	i	-64	-4	-0.83	-0.07
COCCN1C=C(C(=O)OC)C(c2ccc(OC)c(OC)c2)C(C(=O)OC)=C1	i	71*	-10	0.44	1.1
CC1(C)Cc2c(sc3[nH]c(=S)n(Cc4ccco4)c(=O)c23)CO1	i	36	-24	1	x
CC1(C)COC(c2coc3ccccc3c2=O)OC1	i	100*	39	x	0.1
Cc1ccc(NC(=O)CNc2ccc(OC(C)C)cc2)c(C)c1	i	75*	-4	x	x
CCCCC(=O)Nc1ccccc1C(=O)N1CCOCC1	i	71*	-1	-0.32	0.54
SMILES	HSV replic up	Insulin prom inh	TbHK1 inh	ROMK mod	Insulin prom up
CC1(C)CC(=O)C=C(c2cccs2)C1	i	x	x	x	x
Cc1cc(C)nc(N/N=C2/CCCC/C2=C\c2ccccc2)n1	i	-58	-13	-0.88	-1.9
Cc1ccc(C(=O)CSc2nnc(C)s2)cc1	i	7	-10	0.012	0.89
Fc1ccc(-c2n[nH]c(=S)n2CC2CCCO2)cc1 (stereo not given)	i	x	-5	2.4*	0.78
Cc1cccc2cc3c(N)c(C(=O)N4CCc5ccccc54)sc3nc12	i	-233	-13	-0.14	4.4*
Cc1ccc(S(=O)(=O)NCCC2(C(C)C)CCOC(C)(C)C2)cc1 (stereo not given)	i	-31	0	-0.11	-0.8
CCCc1cc(=O)[nH]c(N/N=C/C=C\c2ccccc2)n1	i	50	-30	0.69	-0.63
N#Cc1nc(N2CCOCC2)nc(N2CCOCC2)n1	i	x	0	-1.1	3.3*
CCOc1ccc(/C=N/Nc2ccc(C(F)(F)F)cc2[N+](=O)[O-])cc1O	i	71*	2	0.61	-0.74
N#CCCS(=O)(=O)c1nnnn1-c1ccccc1	i	29	5	-4.7*	-0.38
Cc1ccccc1-c1nc(CN2CCC(C(=O)NC3CCN(Cc4ccccc4)CC3)CC2)c(C)o1	i	x	6	x	x
COc1cccc(C(=O)Nc2ccccc2C(=O)N2CCCC2)c1	i	-14	-5	0.06	3.3*
CC(C)c1ccc(OCC(O)CN2CCN(c3ccccc3)CC2)cc1 (stereo not given)	i	x	2	-2.8*	-0.4
COc1cccc(-c2nnc3n2N=C(C(C)(C)C)CS3)c1	i	x	-1	0.36	-1.1
O=C(Nc1ccnc(-c2cccnc2)n1)c1ccc(Cl)c(Cl)c1	i	27	-3	1.8	0.98
COc1ccc(NC(=O)CC2SC3=NCCN3C2=O)cc1 (stereo not given)	i	x	-5	0.25	0
CCCC(=O)NCCc1cc2cc(C)c(C)cc2[nH]c1=O	i	86*	-14	x	0.12
COc1cc(CC(=O)Nc2cccc(SC)c2)cc(OC)c1OC	i	75*	3	-1.9	-1.4
CC1C/C(=C/c2ccco2)C(=O)/C(=C/c2ccco2)C1 (stereo not given)	i	-24	5	-1.2	0.76
CCOc1cc(C(=S)N2CCOCC2)ccc1OS(=O)(=O)c1ccccc1[N+](=O)[O-]	i	-69	15	x	-0.34
O=c1c(-n2cncn2)c[nH]n1-c1cccc(Cl)n1	i	92*	8	0.82	0.08
CC1(C)c2ccccc2N2CC(=O)NC21/C=C/c1ccco1 (stereo not given)	i	0	-4	x	3.3*
Cc1cc(C)c(OCC(=O)Nc2ccc(NC(=O)c3ccco3)cc2)c([N+](=O)[O-])c1	i	64*	-1	0.14	-0.06
CCOc1ccc(CC(=NCCc2ccccc2)C2=C(O)CC(C)(C)CC2=O)cc1OCC	i	-19	-14	0.091	-0.12
C=CCc1ccc(OCCOc2cccc3ccc(C)nc23)c(OC)c1	i	-47	-3	0.59	-0.32
SMILES	HSV replic up	Insulin prom inh	TbHK1 inh	ROMK mod	Insulin prom up
COc1cccc(C2CC(c3ccccc3)=NN2S(=O)(=O)c2ccc(C)cc2)c1OC (stereo not given)	i	x	-2	-8.1*	x
N/N=C/C(=N\Nc1ccc(Cl)cc1)C(=O)c1ccncc1	i	x	-16	x	-1.4
Cc1cccc(C)c1NC(=S)NC(=O)c1ccc(Br)o1	i	x	-8	2.1*	-0.03
CCCc1cc(NCCCCO)n2c(nc3ccccc32)c1C#N	i	79*	-1	-0.26	-0.08
CCCCn1c(O)c(/C=C/C=C/C=Nc2ccccc2)sc1=S	i	-225	13	0.022	4.7*
Cc1ccccc1OCC(=O)OC1CCN(C)CC1	i	32	-4	x	8.6*
COc1ccccc1CN(Cc1cc2cc(C)ccc2[nH]c1=O)Cc1nnnn1CC1CCCO1 (stereo not given)	i	27	-8	-1.7	-1
CCN1/C(=C/c2ccc3cccc(C)c3[n+]2CC)Sc2ccccc21	x	-233	-8	x	x
CCOC(=O)c1sc2nc3c(cc2c1N)COC(C)(C)C3	i	81*	0	0.034	x
O=C(Cc1nc(-c2ccc([N+](=O)[O-])cc2)cs1)Nc1ccccc1	i	-193	3	x	8.6*
